About 7,900 targets were measured; listed, in parts, are those with a hit and a random draw of the rest. About 0.6% of all pairs of compound and target were hits. Unmarked numbers belong to inactive results.
Columns and labels:
Assay in all cases: log2 fold change, soluble protein after heating vs DMSO (PISA); higher = thermal stabilisation; K562 cells, 10 uM, 30 min; active = over 0.2 and 3.5 SD of the protein, either way, in both replicates (recomputed)
[1] = compound: CS(=O)(=O)c1ccc(-c2cnc(N)c(C(=O)Nc3ccccc3)n2)cc1
Procedure, shortened: (§1)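 Thermal stability values are relative to control samples and come from duplicates. They are expressed as log2 fold changes. For measurement, K562 cells (2×10^6 cells/mL) received 10 μM compound for 30 min, and aliquots were heated for 3 min over 48°C-58°C, pooled, and extracted at 4°C in PBS with 0.5% NP-40. Soluble protein, the supernatant after 21,000xg for 90 min, was quantified by TMTpro 16plex LC-MS/MS with equalised channel sums.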

crizotinib = compound: C[C@@H](Oc1cc(-c2cnn(C3CCNCC3)c2)cnc1N)c1c(Cl)ccc(F)c1Cl [crizotinib]
Procedure, shortened: as §1

[2] = compound: C[C@@H]1COCCN1C2=NC(=NC(=C2)C3(CC3)S(=O)(=O)C)C4=C5C=CNC5=CC=C4
Procedure, shortened: as §1

[3] = compound: C[C@H](C1=CC=C(C=C1)C(=O)NC2=C3C=CNC3=NC=C2)N
Procedure, shortened: as §1

duvelisib = compound: C[C@H](Nc1ncnc2nc[nH]c12)c1cc2cccc(Cl)c2c(=O)n1-c1ccccc1 [duvelisib]
Procedure, shortened: as §1

gandotinib = compound: Cc1cc(Nc2cc(CN3CCOCC3)c3nc(C)c(Cc4ccc(Cl)cc4F)n3n2)n[nH]1 [gandotinib]
Procedure, shortened: as §1

tozasertib = compound: Cc1cc(Nc2cc(N3CCN(C)CC3)nc(Sc3ccc(NC(=O)C4CC4)cc3)n2)n[nH]1 [tozasertib]
Procedure, shortened: as §1

[4] = compound: Cc1cc(SCc2sc(-c3ccc(C(F)(F)F)cc3)nc2C)ccc1OCC(=O)O
Procedure, shortened: as §1

doramapimod = compound: Cc1ccc(-n2nc(C(C)(C)C)cc2NC(=O)Nc2ccc(OCCN3CCOCC3)c3ccccc23)cc1 [doramapimod]
Procedure, shortened: as §1

ispinesib = compound: Cc1ccc(C(=O)N(CCCN)[C@@H](c2nc3cc(Cl)ccc3c(=O)n2Cc2ccccc2)C(C)C)cc1 [ispinesib]
Procedure, shortened: as §1

bafetinib = compound: Cc1ccc(NC(=O)c2ccc(CN3CC[C@H](N(C)C)C3)c(C(F)(F)F)c2)cc1Nc1nccc(-c2cncnc2)n1 [bafetinib]
Procedure, shortened: as §1

[5] = compound: Cc1cccc(CC(=O)N2CCc3c2ccc(-c2cn(C)c4ncnc(N)c24)c3F)n1
Procedure, shortened: as §1

nilotinib = compound: Cc1cn(-c2cc(NC(=O)c3ccc(C)c(Nc4nccc(-c5cccnc5)n4)c3)cc(C(F)(F)F)c2)cn1 [nilotinib]
Procedure, shortened: as §1

[6] = compound: Cc1nc(Nc2n[nH]c3c2CN(C(=O)N[C@H](CN(C)C)c2ccccc2)C3(C)C)c2sccc2n1
Procedure, shortened: as §1

dasatinib = compound: Cc1nc(Nc2ncc(C(=O)Nc3c(C)cccc3Cl)s2)cc(N2CCN(CCO)CC2)n1 [dasatinib]
Procedure, shortened: as §1

[7] = compound: Cc1ncc(-c2ccnc(Nc3ccc(S(C)(=O)=O)cc3)n2)n1C(C)C
Procedure, shortened: as §1

[8] = compound: Cn1cc(-c2ccc3c(c2)CCN3C(=O)Cc2cccc(C(F)(F)F)c2)c2c(N)ncnc21
Procedure, shortened: as §1

[9] = compound: Cn1cc(-c2ccc3nnc(C(F)(F)c4ccc5ncccc5c4)n3n2)cn1
Procedure, shortened: as §1

tipifarnib = compound: Cn1cncc1[C@@](N)(c1ccc(Cl)cc1)c1ccc2c(c1)c(-c1cccc(Cl)c1)cc(=O)n2C [tipifarnib]
Procedure, shortened: as §1

mubritinib = compound: FC(F)(F)c1ccc(/C=C/c2nc(COc3ccc(CCCCn4ccnn4)cc3)co2)cc1 [mubritinib]
Procedure, shortened: as §1

Sequence of UniProt Q66PJ3 (Q66PJ3 whole entry, looked up): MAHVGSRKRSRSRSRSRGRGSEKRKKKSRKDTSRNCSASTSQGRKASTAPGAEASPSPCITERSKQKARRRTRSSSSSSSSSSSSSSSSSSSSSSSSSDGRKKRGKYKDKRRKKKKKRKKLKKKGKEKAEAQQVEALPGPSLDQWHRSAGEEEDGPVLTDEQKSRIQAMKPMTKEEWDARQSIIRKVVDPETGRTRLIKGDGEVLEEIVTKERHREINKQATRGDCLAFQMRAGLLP
Sequence of UniProt P78363 (P78363 whole entry, looked up): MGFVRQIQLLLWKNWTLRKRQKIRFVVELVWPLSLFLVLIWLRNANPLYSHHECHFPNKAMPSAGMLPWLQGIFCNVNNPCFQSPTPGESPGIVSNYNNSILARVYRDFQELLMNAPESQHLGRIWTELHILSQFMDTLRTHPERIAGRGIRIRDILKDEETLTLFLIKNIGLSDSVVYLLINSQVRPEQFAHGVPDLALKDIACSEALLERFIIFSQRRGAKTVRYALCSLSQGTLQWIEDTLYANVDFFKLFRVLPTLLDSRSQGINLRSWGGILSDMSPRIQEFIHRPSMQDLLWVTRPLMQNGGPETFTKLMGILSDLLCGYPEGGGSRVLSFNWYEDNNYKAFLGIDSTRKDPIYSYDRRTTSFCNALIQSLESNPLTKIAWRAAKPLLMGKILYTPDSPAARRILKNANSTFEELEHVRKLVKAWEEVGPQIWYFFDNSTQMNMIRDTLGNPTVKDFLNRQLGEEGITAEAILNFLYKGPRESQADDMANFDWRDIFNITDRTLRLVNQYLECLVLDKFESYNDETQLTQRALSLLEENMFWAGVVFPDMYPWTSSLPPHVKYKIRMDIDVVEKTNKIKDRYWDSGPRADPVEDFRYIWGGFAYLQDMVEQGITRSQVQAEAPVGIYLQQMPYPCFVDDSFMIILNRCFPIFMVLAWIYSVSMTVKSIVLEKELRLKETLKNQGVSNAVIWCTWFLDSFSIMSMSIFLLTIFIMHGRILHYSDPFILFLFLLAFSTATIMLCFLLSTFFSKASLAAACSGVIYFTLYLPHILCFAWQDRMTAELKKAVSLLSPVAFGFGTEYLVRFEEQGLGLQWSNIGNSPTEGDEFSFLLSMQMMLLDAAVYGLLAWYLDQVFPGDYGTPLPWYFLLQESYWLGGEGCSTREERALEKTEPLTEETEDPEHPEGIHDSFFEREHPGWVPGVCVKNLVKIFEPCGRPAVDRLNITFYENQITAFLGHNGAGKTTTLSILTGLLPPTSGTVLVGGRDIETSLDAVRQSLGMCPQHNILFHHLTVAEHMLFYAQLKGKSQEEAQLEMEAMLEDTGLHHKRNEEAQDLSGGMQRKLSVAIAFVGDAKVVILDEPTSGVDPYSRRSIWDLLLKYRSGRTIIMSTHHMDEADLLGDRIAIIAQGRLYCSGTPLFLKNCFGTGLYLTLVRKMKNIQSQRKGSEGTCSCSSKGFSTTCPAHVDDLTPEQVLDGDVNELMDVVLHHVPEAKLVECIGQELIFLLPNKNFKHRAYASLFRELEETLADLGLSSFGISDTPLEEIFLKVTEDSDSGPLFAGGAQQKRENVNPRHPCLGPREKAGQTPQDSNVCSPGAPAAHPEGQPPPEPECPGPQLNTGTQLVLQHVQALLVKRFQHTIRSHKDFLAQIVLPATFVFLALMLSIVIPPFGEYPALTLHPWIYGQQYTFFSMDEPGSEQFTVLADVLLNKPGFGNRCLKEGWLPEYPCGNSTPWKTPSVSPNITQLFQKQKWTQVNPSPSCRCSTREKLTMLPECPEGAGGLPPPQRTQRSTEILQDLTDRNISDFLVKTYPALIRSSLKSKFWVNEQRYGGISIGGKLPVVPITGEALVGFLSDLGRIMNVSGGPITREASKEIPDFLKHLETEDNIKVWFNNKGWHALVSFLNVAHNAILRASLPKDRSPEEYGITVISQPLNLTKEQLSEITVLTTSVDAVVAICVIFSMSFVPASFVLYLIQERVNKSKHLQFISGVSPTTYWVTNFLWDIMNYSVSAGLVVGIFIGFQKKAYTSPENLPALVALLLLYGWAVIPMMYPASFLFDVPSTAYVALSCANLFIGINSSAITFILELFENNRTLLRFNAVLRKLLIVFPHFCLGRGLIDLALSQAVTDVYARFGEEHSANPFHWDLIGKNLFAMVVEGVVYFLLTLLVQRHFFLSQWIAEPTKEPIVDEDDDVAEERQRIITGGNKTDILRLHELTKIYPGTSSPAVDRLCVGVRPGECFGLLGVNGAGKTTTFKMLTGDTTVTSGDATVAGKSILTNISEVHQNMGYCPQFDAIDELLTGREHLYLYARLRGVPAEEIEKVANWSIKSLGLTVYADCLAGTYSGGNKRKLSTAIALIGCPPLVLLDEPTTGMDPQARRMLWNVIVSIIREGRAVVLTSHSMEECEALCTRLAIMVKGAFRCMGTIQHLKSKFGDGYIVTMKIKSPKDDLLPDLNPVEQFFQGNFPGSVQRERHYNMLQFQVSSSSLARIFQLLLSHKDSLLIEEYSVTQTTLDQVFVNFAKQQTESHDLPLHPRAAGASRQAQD
Sequence of UniProt P53680 (P53680 whole entry, looked up): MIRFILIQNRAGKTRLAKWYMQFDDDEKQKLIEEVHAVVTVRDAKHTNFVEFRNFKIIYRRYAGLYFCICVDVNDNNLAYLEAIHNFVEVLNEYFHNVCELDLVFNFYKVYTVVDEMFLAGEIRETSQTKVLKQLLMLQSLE
Sequence of UniProt P25440 (P25440 whole entry, looked up): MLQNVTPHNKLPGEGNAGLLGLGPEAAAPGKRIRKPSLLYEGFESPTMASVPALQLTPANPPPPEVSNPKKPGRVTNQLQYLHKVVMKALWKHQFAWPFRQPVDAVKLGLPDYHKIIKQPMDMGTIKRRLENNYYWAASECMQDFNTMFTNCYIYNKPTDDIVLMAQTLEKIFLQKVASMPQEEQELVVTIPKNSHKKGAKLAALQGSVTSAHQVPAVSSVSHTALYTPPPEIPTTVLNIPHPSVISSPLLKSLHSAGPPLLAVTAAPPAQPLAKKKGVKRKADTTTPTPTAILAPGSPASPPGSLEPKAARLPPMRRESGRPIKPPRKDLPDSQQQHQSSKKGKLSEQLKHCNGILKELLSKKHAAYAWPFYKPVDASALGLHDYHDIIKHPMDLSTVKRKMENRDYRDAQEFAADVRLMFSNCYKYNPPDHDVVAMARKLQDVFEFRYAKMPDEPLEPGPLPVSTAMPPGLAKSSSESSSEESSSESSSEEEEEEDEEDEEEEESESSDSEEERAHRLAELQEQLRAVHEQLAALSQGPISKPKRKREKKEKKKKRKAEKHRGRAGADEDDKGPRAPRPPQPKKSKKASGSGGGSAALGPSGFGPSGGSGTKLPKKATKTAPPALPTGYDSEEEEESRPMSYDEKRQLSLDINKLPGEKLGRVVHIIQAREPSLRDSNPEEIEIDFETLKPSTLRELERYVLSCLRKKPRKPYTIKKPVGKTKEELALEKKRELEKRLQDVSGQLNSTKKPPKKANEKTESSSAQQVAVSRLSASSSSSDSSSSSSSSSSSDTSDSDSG
Sequence of UniProt P17707 (P17707 whole entry, looked up): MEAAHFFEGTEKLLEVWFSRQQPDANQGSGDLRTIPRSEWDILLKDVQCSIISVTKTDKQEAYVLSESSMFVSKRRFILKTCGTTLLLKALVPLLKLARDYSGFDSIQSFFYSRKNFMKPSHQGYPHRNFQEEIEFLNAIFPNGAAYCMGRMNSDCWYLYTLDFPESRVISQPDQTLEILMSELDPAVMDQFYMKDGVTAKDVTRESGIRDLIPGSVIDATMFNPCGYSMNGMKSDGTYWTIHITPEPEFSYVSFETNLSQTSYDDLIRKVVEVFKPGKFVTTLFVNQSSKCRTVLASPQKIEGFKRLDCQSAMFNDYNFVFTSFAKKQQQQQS
Sequence of UniProt Q14137 (Q14137 whole entry, looked up): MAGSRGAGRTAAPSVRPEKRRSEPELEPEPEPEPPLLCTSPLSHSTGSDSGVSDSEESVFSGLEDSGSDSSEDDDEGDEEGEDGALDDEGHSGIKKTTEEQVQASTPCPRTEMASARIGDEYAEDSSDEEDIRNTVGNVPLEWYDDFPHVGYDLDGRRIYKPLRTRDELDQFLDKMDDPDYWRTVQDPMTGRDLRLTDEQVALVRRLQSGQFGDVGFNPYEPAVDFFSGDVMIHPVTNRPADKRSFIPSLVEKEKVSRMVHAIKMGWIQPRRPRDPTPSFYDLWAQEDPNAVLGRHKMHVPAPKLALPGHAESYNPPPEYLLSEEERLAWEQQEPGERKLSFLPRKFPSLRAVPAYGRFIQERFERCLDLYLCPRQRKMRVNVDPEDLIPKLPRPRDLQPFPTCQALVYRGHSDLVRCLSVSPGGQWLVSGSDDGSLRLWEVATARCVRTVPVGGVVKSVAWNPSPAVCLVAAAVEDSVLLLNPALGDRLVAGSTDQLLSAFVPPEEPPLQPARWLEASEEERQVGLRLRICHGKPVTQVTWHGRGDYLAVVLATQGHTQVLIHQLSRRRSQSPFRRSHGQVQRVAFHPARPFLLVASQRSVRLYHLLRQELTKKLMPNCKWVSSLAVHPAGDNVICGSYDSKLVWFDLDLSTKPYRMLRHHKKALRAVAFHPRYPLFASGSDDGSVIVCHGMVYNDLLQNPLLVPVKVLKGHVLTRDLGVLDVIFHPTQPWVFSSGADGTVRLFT
Sequence of UniProt Q9BUT1 (Q9BUT1 whole entry, looked up): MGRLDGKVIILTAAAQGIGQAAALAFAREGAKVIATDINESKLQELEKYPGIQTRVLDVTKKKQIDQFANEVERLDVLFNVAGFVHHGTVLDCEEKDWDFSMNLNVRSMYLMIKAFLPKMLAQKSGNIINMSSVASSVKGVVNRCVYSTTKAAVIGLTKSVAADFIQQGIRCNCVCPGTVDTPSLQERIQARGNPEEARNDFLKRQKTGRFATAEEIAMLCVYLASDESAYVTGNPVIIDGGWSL
Sequence of UniProt Q9Y587 (Q9Y587 whole entry, looked up): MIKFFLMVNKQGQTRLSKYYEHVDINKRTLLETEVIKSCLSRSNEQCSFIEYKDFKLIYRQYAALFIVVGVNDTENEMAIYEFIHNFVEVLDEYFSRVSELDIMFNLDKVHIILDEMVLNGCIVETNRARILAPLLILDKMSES

| Target | log2 fold change [1] | log2 fold change (crizotinib) | log2 fold change [2] | log2 fold change [3] | log2 fold change (duvelisib) | log2 fold change (gandotinib) | log2 fold change (tozasertib) | log2 fold change [4] | log2 fold change (doramapimod) | log2 fold change (ispinesib) | log2 fold change (bafetinib) | log2 fold change [5] | log2 fold change (nilotinib) | log2 fold change [6] | log2 fold change (dasatinib) | log2 fold change [7] | log2 fold change [8] | log2 fold change [9] | log2 fold change (tipifarnib) | log2 fold change (mubritinib) |
| --- | --- | --- | --- | --- | --- | --- | --- | --- | --- | --- | --- | --- | --- | --- | --- | --- | --- | --- | --- | --- |
| BOP1 (UniProt Q14137) | -0.008 | 0.11 | -0.153 | 0.064 | -0.113 | 0.025 | 0.007 | 0.134 | -0.008 | -0.114 | 0.031 | -0.083 | -0.028 | -0.159 | 0.02 | -0.122 | -0.038 | -0.087 | 0.114 | -0.114 |
| ACADVL isoform 3 (UniProt P49748) | 0.042 | 0.021 | 0.078 | -0.058 | 0.081 | -0.01 | 0.003 | -0.005 | -0.065 | -0.01 | -0.093 | 0 | 0.032 | 0.02 | -0.016 | -0.007 | 0.022 | 0.026 | -0.01 | 0.071 |
| AFDN isoform 5 (UniProt P55196) | 0.027 | -0.154 | 0.04 | -0.094 | -0.016 | -0.159 | -0.029 | 0.063 | 0.009 | -0.002 | -0.012 | 0.035 | -0.06 | -0.135 | -0.16 | -0.06 | 0.044 | -0.008 | -0.045 | 0.054 |
| AGPS (UniProt O00116) | 0.016 | -0.038 | 0.048 | -0.053 | 0.099 | -0.047 | -0.005 | 0.19 | 0.018 | 0.015 | -0.068 | 0.025 | 0.039 | -0.012 | -0.023 | 0.006 | 0.09 | 0.01 | 0.032 | 0.112 |
| ANXA5 (UniProt P08758) | 0.03 | 0.045 | 0.108 | -0.002 | 0.043 | -0.083 | 0.041 | 0.052 | -0.059 | 0.006 | 0.019 | 0.058 | -0.015 | -0.052 | -0.079 | 0.006 | 0.017 | 0.025 | -0.061 | 0.009 |
| ARL6IP4 (UniProt Q66PJ3) | 0.014 | 0.026 | 0.036 | -0.093 | 0.039 | 0.114 | -0.005 | -0.038 | 0.013 | -0.051 | -0.042 | 0.002 | -0.012 | -0.459 (active) | 0.016 | 0.013 | 0.112 | -0.038 | 0.019 | 0.023 |
| ATG9A (UniProt Q7Z3C6) | 0.074 | -0.11 | 0.036 | 0.036 | 0.042 | -0.062 | 0.012 | 0.069 | -0.016 | -0.239 (active) | -0.048 | -0.013 | -0.04 | -0.108 | -0.046 | -0.014 | 0.06 | -0.022 | 0.168 | 0.042 |
| ATP6V1C1 (UniProt P21283) | -0.05 | 0.1 | -0.05 | 0.14 | 0.049 | 0.033 | 0.116 | 0.041 | 0.015 | 0.122 | -0.083 | 0.063 | -0.137 | -0.191 | -0.045 | 0.115 | -0.083 | -0.105 | 0.03 | 0.083 |
| BDH2 (UniProt Q9BUT1) | 0.035 | 0.243 |  | -0.215 | -0.01 | 0.011 |  | 0.067 | -0.053 | 0.053 | 0.114 | 0.069 |  |  | 0.031 |  | 0.063 | -0.032 | 0.017 | 0.274 |
| BRAF (UniProt P15056) | 0.006 | 0.023 | 0.034 | -0.072 | -0.014 | -0.013 | -0.004 | -0.014 |  | -0.024 | 0.067 | 0.019 |  | -0.099 |  | -0.014 | 0.03 | 0.01 | -0.034 | -0.059 |
| AMD1 (UniProt P17707) | -0.058 | 0.059 | 0.035 |  |  | 0.043 | 0.105 |  | -0.07 | 0.008 | 0.091 | -0.141 | -0.089 | 0.001 |  | -0.037 |  | -0.071 | -0.022 | 0.056 |
| ASB6 (UniProt Q9NWX5) | 0.019 | 0.013 | -0.025 |  |  | 0.109 |  |  | 0.037 | -0.143 | -0.039 | 0.014 | -0.066 | -0.279 |  | -0.07 |  | -0.034 | -0.02 | 0.037 |
| AP4S1 (UniProt Q9Y587) | -0.027 | -0.028 | 0.065 | 0.133 | -0.122 |  |  | 0.013 | -0.088 |  | 0.068 |  | -0.015 | -0.016 | -0.036 | 0.072 | -0.103 |  | 0.076 | -0.013 |
| AP2S1 (UniProt P53680) | -0.022 | -0.106 | 0.453 | -0.151 | 0.04 | -0.046 | -0.054 | 0.046 | 0.031 | 0.077 | 0.023 | -0.01 | -0.019 | -0.009 | -0.011 | -0.082 | -0.057 | 0.004 | -0.04 | -0.001 |
| BRD2 isoform 2 (UniProt P25440) | 0.618 | 0.006 |  | -0.065 | 0.295 | -0.089 | 0.168 | -0.083 | 0.064 |  | 0.136 | 0.476 |  |  | -0.32 |  | 0.11 |  | -0.171 |  |
| ABCA4 (UniProt P78363) | 0.286 | 0.035 | 0.036 | 0.019 |  | 0.452 | -0.055 |  | 0.004 | -0.119 | -0.025 | -0.149 | 0.106 | 0.095 |  | 0.045 | 0.016 | -0.071 |  | 0.154 |
| ATR (UniProt Q13535) | 0.063 | -0.021 |  | 0.022 | 0.004 | -0.09 | -0.038 | 0.026 | -0.123 | 0.004 | -0.036 | -0.028 | -0.07 | 0.036 | -0.123 | -0.054 | 0.012 | 0.039 | -0.022 | -0.013 |
| ADAMTS5 (UniProt Q9UNA0) | 0.077 | 0.084 |  | -0.08 | 0.111 | 0.178 | -0.093 | -0.136 | 0.052 | -0.035 | -0.103 | -0.066 | 0.022 | 0.052 | 0.033 | -0.079 | 0.088 | 0.063 |  | 0.154 |

Reference: the supplement of paper PMC10849652
